Paper PMC4552634, “A New Set of Chemical Starting Points with Plasmodium falciparum Transmission-Blocking Potential for Antimalarial Drug Discovery” (PLoS ONE, 2015)
In all, about 13,000 compounds went through this assay and about 3,200 (25%) showed an effect of 50% or more. Some of the results follow.

System: P. falciparum stage V gametocytes
Set-up: BacTiter-Glo ATP luminescence viability of purified stage V gametocytes in 384-well plates, per cent inhibition versus DMSO
Details: 48 h, 5 µM; inhibitor

Point of comparison: Cc1nn(-c2ccccc2)c2sc(C(=O)N(CCCN(C)C)c3nc(-c4ccccc4)cs3)cc12 [TCMDC-125428], “% Inhibition” value 100.2%. Against it:
- N#Cc1cccc(NC(=O)Nc2ccc(-c3ccc(-c4nc5ccc(C(F)(F)F)cc5[nH]4)cc3)cc2)c1 [TCMDC-133190] — lower, -5.798%
- Cc1cccc(NC(=O)Nc2cccc(-c3ccc(-c4nc5ccc(C(F)(F)F)cc5[nH]4)cc3)c2)c1 [TCMDC-133305] — lower, 4.928%
- CCN(CC)CCCN(CCCN(CC)CC)c1cc(C)nc(Nc2ccc(Br)cc2)n1 [TCMDC-138007] — lower, 66.18%
- CCN(CCCN1CCCCC1)c1cc(C)nc(Nc2ccc(C)cc2)n1 [TCMDC-132427] — lower, -21.39%
- Cc1cc(N(C)CCN(C)C)nc(Nc2ccc(Br)cc2)n1 [TCMDC-137013] — lower, 18.91%
- CCCc1ccc(Nc2nc(C)cc(N(CC)CCCN3CCCCC3)n2)cc1 [TCMDC-132453] — lower, 39.01%
- CCCCN(CCCC)CCCN(CCCN(CCCC)CCCC)c1cc(C)nc(Nc2ccc(Br)cc2)n1 [TCMDC-138004] — lower, 92.54%
- Cc1cc(N(C)CCCN(C)C)nc(Nc2ccc(Br)cc2)n1 [TCMDC-136888] — lower, 36.7%
- O=C(Nc1cccc(-c2ccc(-c3nc4cc(F)ccc4[nH]3)s2)c1)c1cccnc1 [TCMDC-136931] — lower, -7.86%
- CCOc1cc2ncnc(Nc3ccc(OCc4ccccc4OC)c(OC)c3)c2cc1OCC [TCMDC-131912] — lower, -29.04%
- CCN(CC)CCCN(C(=O)c1cc2c(C)nn(-c3ccccc3)c2s1)c1nc(-c2ccc(OC)cc2)cs1 [TCMDC-125429] — lower, 17.92%
- COc1ccc(-c2csc(N(CCCN(C)C)C(=O)c3cc4c(C)nn(-c5ccccc5)c4s3)n2)cc1 [TCMDC-124034] — lower, 46.49%
- Cc1n[nH]c(C)c1C1CCN(CC2CCC(NC(=O)/C=C/c3ccc(Cl)c(Cl)c3)CC2)CC1 (centres unmarked) [TCMDC-139624] — lower, 34.25%
- CCCCc1ccc(-c2ccc(-c3c(C)[nH]c(C)c(Br)c3=O)cn2)cc1 [TCMDC-135687] — lower, 10.67%
- Cc1[nH]c(C)c(-c2ccc(-c3ccccc3Cl)nc2)c(=O)c1Br [TCMDC-136157] — lower, 75.71%
- Cc1[nH]c(C)c(-c2ccc(-c3ccccc3Cl)nc2)c(=O)c1Cl [TCMDC-136303] — lower, 74.15%
- COc1ccc(NC(=O)N2CCN(CCCCCNC(=O)/C=C/c3ccc(C(F)(F)F)cc3)CC2)cc1Cl [TCMDC-136097] — lower, -39.25%
- OC1(c2ccc(Cl)c(C(F)(F)F)c2)CCN(CCOC2c3ccccc3CSc3ccc(Cl)cc32)CC1 (centres unmarked) [TCMDC-124001] — lower, 11.98%
- CC(C)C(C(=O)n1cc2c(ccc3nc(N)nc(N)c32)n1)C(C)C [TCMDC-137334] — lower, -12.47%
- O=C1COc2cc(Cl)c(CNC3CCN(CCc4ccnc5c(F)cc(F)cc45)CC3)nc2N1 [TCMDC-141732] — lower, -3.632%
- COc1ccc2nccc([C@@H](O)CN3CCC(NCc4cc5sccc5nc4C(F)(F)F)CC3)c2c1 [TCMDC-141152] — lower, 4.239%
- COC(=O)Cc1ccc(N)c2ccccc12 [TCMDC-139173] — lower, -43.46%
- COc1ccc(CNCCCCCCNCc2ccc(OC)c3ccccc23)c2ccccc12 [TCMDC-137631] — higher, 111.4%
- COc1ccc(CCNCCCCNCCc2ccc(OC)c3ccccc23)c2ccccc12 [TCMDC-137961] — higher, 106.4%
- CCc1nonc1NC(=O)c1oc2c(C)c(C)ccc2c1C [TCMDC-123827] — lower, 4.304%
- O=C(O)C(F)(F)F.c1cncc(CCNCc2cccc(-c3ccc(-c4nc5ccccc5[nH]4)s3)c2)c1 [TCMDC-132877] — lower, -12.84%
- FC(F)(F)c1ccc2[nH]c(-c3ccc(-c4cccc(CNCCc5ccncc5)c4)s3)nc2c1.O=C(O)C(F)(F)F [TCMDC-132849] — lower, -1.104%
- FC(F)(F)c1ccc2[nH]c(-c3ccc(-c4cccc(CNCc5ccccc5)c4)s3)nc2c1.O=C(O)C(F)(F)F [TCMDC-132708] — lower, -60.8%
- CNCCNCc1cccc(-c2ccc(-c3nc4cc(C(F)(F)F)ccc4[nH]3)s2)c1.O=C(O)C(F)(F)F [TCMDC-132830] — lower, 50.68%
- FC(F)(F)c1ccc2[nH]c(-c3ccc(-c4cccc(CNCCc5cccnc5)c4)s3)nc2c1.O=C(O)C(F)(F)F [TCMDC-132874] — lower, 67.94%
- CS(=O)(=O)NCCCNCc1cccc(-c2ccc(-c3nc4cc(C(F)(F)F)ccc4[nH]3)s2)c1.O=C(O)C(F)(F)F [TCMDC-133083] — lower, -25.93%
- N#CN1CC[C@H](CS(=O)(=O)c2cccc(Br)c2)C1 [TCMDC-133806] — lower, 9.818%
- COc1ccc(N2C(=O)c3c(c4ccccc4n3C)C2c2ccccc2O)cc1 (centres unmarked) [TCMDC-124403] — lower, -39.6%
- O=S(=O)(c1ccc(OCc2ccc(Cl)cc2)cc1)c1cc2c(cc1OCc1ccccc1)CCN(C1CCC1)CC2 [TCMDC-135998] — lower, 60.24%
- O=S(=O)(c1ccc(OCc2ccc(Cl)cc2)cc1)c1cc2c(c(-c3ccc(F)cc3)c1)CCN(CC1CC1)CC2 [TCMDC-135736] — lower, 93.21%
- O=S(=O)(Nc1cc2c(cc1OCc1ccccc1)CCN(C1CCC1)CC2)c1ccc(-c2ccc(Cl)cc2)cc1 [TCMDC-136027] — lower, -11.35%
- O=S(=O)(c1ccc(OCc2ccc(Cl)cc2)cc1)c1cc2c(cc1OCc1ccccc1)CCN(CC1CC1)CC2 [TCMDC-134410] — lower, 0.8378%
- COc1cc2c(cc1S(=O)(=O)c1ccc(OCc3ccc(Cl)cc3)cc1)CCN(Cc1ccc(NC(C)=O)s1)CC2 [TCMDC-132326] — lower, -7.841%
- O=S(=O)(c1ccc(OCc2ccc(Cl)cc2)cc1)c1cc2c(cc1O)CCN(C1CCC1)CC2 [TCMDC-135997] — lower, 28.22%
- COc1ccc2nccc([C@@H](O)CN3CCC(NCc4ccc5nsnc5c4)CC3)c2c1 [TCMDC-140928] — lower, 4.203%
- O=C(NCc1cccc(C(F)(F)F)c1)C1CCCN(C(=O)c2ccc(O)c(-c3ccc(Cl)c(Cl)c3)c2)C1 (centres unmarked) [TCMDC-140885] — lower, 20.85%
- O=C(Cc1cnc[nH]1)Nc1cccc(-c2cccc(-c3nc4ccccc4[nH]3)c2)c1 [TCMDC-136940] — lower, -12.56%
- CCC(CSC1CCCCC1)N(C)CCN(C)C(CC)CSC1CCCCC1 (centres unmarked) [TCMDC-131456] — higher, 101.8%
- CCc1ccc(NC(=O)c2ccc(CN3CCCN(Cc4cccs4)CC3)cc2)cc1 [TCMDC-136447] — lower, -19.53%
- CC(C)C(=O)n1ncc2c3c(N)nc(N)nc3ccc21 [TCMDC-137841] — lower, -14.38%
- CCN(CCO)Cc1ccc(-c2ccc(NS(=O)(=O)c3cccc4cccnc34)cc2)cc1 [TCMDC-136477] — lower, -29.46%
- Cc1cc(C(=O)Nc2ccc3c(c2)CCN3C2CCN(Cc3csc4ccccc34)C2)no1 (centres unmarked) [TCMDC-135082] — lower, 15.45%
- CCN(CC)CCCNc1cc[n+]([O-])c2cc3ccccc3cc12 [TCMDC-124146] — lower, -26.87%
- CCCCNc1cc(NCCCC)c2c(n1)[nH]c1ccccc12 [TCMDC-131827] — lower, -13.41%
- CCN(CC)CCCNc1c2ccccc2nc2ccccc12.Cl [TCMDC-125517] — lower, 76.48%
- c1ccc2c(NCCc3c[nH]cn3)c3ccccc3nc2c1 [TCMDC-124424] — lower, 5.484%
- CCN(CC)CCNc1ccnc2c3ccccc3n(C)c12 [TCMDC-131844] — lower, 2.979%
- CCCCN(CCCC)CCCCCCNc1c2ccccc2nc2ccccc12 [TCMDC-137519] — higher, 114.2%
- CCCCN(CCCC)CCCCNc1c2ccccc2nc2ccccc12 [TCMDC-137461] — higher, 102%
- Cl.c1ccc2c(NCCOCCNc3c4ccccc4nc4ccccc34)c3ccccc3nc2c1 [TCMDC-124265] — higher, 121.8%
- Cc1ccc(-c2cccc3c(NC(=O)Nc4ccc5nccc(N6CCN(C)CC6)c5c4)cccc23)cn1 [TCMDC-139367] — lower, -6.741%
- COc1ccccc1C1CCN(C2CCC(NC(=O)/C=C/c3ccc(C(F)(F)F)cc3)CC2)CC1 (centres unmarked) [TCMDC-133487] — lower, 28.53%
- CCNc1cc(C)nc(Nc2ccc(NS(=O)(=O)c3ccccc3)cc2)n1 [TCMDC-124954] — lower, -28.24%
- Cc1cccc(C)c1CNc1ccnc2cc(Br)ccc12 [TCMDC-132168] — lower, -25.57%
- CCCCn1c(N)c(N(Cc2ccco2)C(=O)C=Cc2cc(OC)c3c(c2)OCCO3)c(=O)[nH]c1=O [TCMDC-125328] — lower, -14%
- O=C(NC1CCN(c2ccnc3cc(Cl)ccc23)C1)c1ccc(C(F)(F)F)cc1 (centres unmarked) [TCMDC-133661] — lower, 38.8%
- Cn1nc2ccc3ccccc3c2nc1=N [TCMDC-131260] — lower, 93.18%
- Cc1cccc(Nc2nc(C)cc(N3CCCN(CC4CCCCC4)CC3)n2)c1 [TCMDC-137025] — lower, -12.77%
- O=C(Nc1ccc(-c2nc3ccccc3[nH]2)cc1)c1ccc(S(=O)(=O)N2CCCCC2)cc1 [TCMDC-125834] — lower, -22.63%
- COc1ccccc1C(C)NCC(=O)Nc1ccccc1Sc1ccccc1 (centres unmarked) [TCMDC-124877] — lower, -2.069%
- O=C(COc1cnc2ccccc2n1)Nc1ccccc1Sc1ccc(Cl)cc1 [TCMDC-124892] — lower, 99.33%
- NC(=O)C1Cc2ccccc2CN1CC(=O)Nc1ccccc1Sc1ccccc1 (centres unmarked) [TCMDC-124863] — lower, 48.06%
